Screens (PubChem)
FPRL1 binder: human FPRL1 ligand, with FPR counter-screen; inhibition, % (concentration not given with the values); P25090; FPRL1-expressing cells, fluorescent ligand binding inhibition, flow cytometry; 24,000 tested, 0.3% active;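 also: 0% = buffer alone and 100% = receptor blocker peptide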
LNCaP diff act: activators of LNCaP prostate cell differentiation; 24,000 tested, 0.56% active; flow cytometry side scatter, 4 d; side scatter shift, % at 10 µM;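 active = side scatter shift above 30%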;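 also: androgen-responsive LNCaP prostate cancer cells in charcoal-stripped serum medium; percent of cells past a gate set so DMSO wells show 10% shift; higher shift means more granular cells and more differentiation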
FPR binder: human FPR ligand, with FPRL1 counter-screen. FPR-expressing cells, fluorescent ligand binding, flow cytometry. P21462. inhibition, % (test concentration not listed). 24,000 tested, 0.74% active;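 also: 0% = buffer wells and 100% = receptor blocker peptide wells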
Target sequence (P21462 whole entry, looked up): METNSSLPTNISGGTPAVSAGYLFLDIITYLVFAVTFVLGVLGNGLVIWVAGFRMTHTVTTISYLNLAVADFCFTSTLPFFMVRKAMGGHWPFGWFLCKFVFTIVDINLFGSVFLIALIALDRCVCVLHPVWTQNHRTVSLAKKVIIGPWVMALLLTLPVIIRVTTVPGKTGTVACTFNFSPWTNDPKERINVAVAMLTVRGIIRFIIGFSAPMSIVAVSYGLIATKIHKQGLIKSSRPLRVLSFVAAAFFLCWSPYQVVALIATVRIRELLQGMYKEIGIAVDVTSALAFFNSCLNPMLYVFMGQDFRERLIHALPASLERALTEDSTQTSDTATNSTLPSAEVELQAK
An asterisk follows results filed as active; · = no result shown. Only some compounds are listed: those with a hit (about 1.7% of all), similar ones and a draw of the others. Rule as the data show it, unless noted: active = inhibition above about 30%; inconclusive = no clear call, values can overlap the other calls; inactive = below that.

SMILES	FPRL1 binder	LNCaP diff act	FPR binder
O=C(CN1CCOc2ccccc21)NC1CCCCCCC1	1	8	-7
O=C(O)CCNc1ccc2c(c1)OCCO2	4	11	0
CCOC(=O)Cc1cc(=O)n2[nH]c(C)c(-c3ccc(Cl)cc3)c2n1	1	·	54*
COc1ccc(OC)c(C(=O)c2nc3c(n2O)CCCCC3)c1	52*	10	54*
Cc1cc(Nc2ccc(Br)cc2F)n2nc(C)nc2n1	-1	6	-4
Cc1cccc(-c2c3c(=O)n(C)c(=O)n(C)c3cn2-c2ccc(O)cc2)c1	-1	8	-4
CCCCn1c(NC(=O)c2ccccc2Cl)c(C#N)c2nc3ccccc3nc21	-1	·	3
CCN(CC)CC(=O)Nc1ccc(-c2nc3cc(NC(=O)CN(CC)CC)ccc3o2)cc1	2	42*	-1
COc1cccc(C2C(C(=O)c3ccco3)=C(O)C(=O)N2CCCN2CCOCC2)c1OC (stereo unspecified)	0	·	-6
Cc1ccc(-c2cc3nc4c(c(=O)n3[nH]2)CCCC4)cc1	4	3	2
CC(C)Cc1nc2oc3c(N4CCN(CCO)CC4)ncnc3c2c2c1CCCC2	0	32*	2
CCC(=O)Nc1cccc(-c2nc3ccccc3c(=O)o2)c1	4	7	2
CCN(C(=O)Cc1c(C(=O)O)[nH]c2ccccc12)c1cc(OC)ccc1OC	0	8	32*
CC1=C(c2ccc(Cl)cc2)[N+](=O)C(C)(C)N1[O-]	10	13	-1
Cc1ccc(-n2nc(C(=O)N3CCN(C)CC3)c3c4ccccc4n(C)c3c2=O)cc1	2	10	-2
Cc1ccc(C2=Nc3ccccc3NC(C)(c3ccc(C)o3)C2)o1 (stereo unspecified)	4	35*	-6
CCOc1cccc2cc(-c3cn4cc(C)ccc4n3)c(=O)oc12	1	57*	6
O=C(NCCCN1CCOCC1)c1cc(-c2ccc3c(c2)OCO3)nc2ccccc12	1	12	0
CCN1CCCC1CNC(=O)c1cc2c(-c3ccc(Cl)cc3)nn(C)c2s1 (stereo unspecified)	-7	64*	3
CN(C)c1nc(N)nc(N(c2ccccc2)c2ccccc2)n1	10	17	-7
Cc1oc(-c2cccc(Cl)c2)nc1CN1CCC(C(=O)N2CCN(c3ccccn3)CC2)CC1	9	24	10
Cc1cc(SCC(N)=O)nc(SCC(=O)c2ccccc2)n1	49*	15	48*
Cc1cc(C)cc(-n2cc3c(=O)n(C)c(=O)n(C)c3c2)c1	24	6	32*
COc1cc(C2C(C(=O)c3ccco3)=C(O)C(=O)N2Cc2cccnc2)cc(OC)c1OC (stereo unspecified)	2	·	-1
COCC(C)NC(=O)NC1(C(F)(F)F)Oc2ccc(Cl)cc2O1 (stereo unspecified)	2	6	6
SMILES	FPRL1 binder	LNCaP diff act	FPR binder
CCOCCCNC(=O)C1CCN(S(=O)(=O)N2CC(C)CC(C)C2)CC1 (stereo unspecified)	1	10	-4
CCOC(=O)C1CCN(Cc2ccc(C(=O)OC)cc2)CC1	55*	12	48*
Cc1cc(C)c2cc(CN(CC3CCCO3)C(=O)NC3CCCCC3)c(=O)[nH]c2c1 (stereo unspecified)	-3	·	7
CN(C(=O)Cn1c(=O)n(CCCCC(=O)NC2CCCC2)c(=O)c2ccccc21)C1CCCCC1	-4	7	2
Cc1oc(-c2ccc(Cl)cc2)nc1CN1CCC(C(=O)NCCCN2CCOCC2)CC1	-4	63*	4
CCOC(=O)Cc1c(C)nc2c(-c3ccc(Cl)cc3)c[nH]n2c1=O	-9	·	-4
CC1CCCC(NC(=O)c2ccc3c(=O)n(CC4CCCO4)c(=O)[nH]c3c2)C1C (stereo unspecified)	0	9	-4
c1ccc(N2CCN(c3nnc(Cc4cccnc4)c4ccccc34)CC2)nc1	-2	30*	1
COc1ccc(C(=O)N2CCN(C3CCCCC3)CC2)c(OC)c1	0	7	2
CCOc1ccc(CCNC(=O)CCN2C(=O)COc3ccccc32)cc1OCC	0	7	1
CCCS(=O)(=O)N1CCC(C(=O)NCc2ccco2)CC1	5	13	-2
O=C(CSc1ncnc2c1nnn2-c1ccc(F)cc1)N1CCN(c2ccccc2)CC1	-5	2	4
OCCN1CCN(c2ncnc3ccc(Br)cc23)CC1	6	3	0
CCOc1ccc(/C(O)=C2/C(=O)C(=O)N(CC3CCCO3)C2c2ccc(C)o2)cc1 (stereo unspecified)	-6	·	26
CCCC(=O)Nc1nnc(CC(=O)N2CCCC2)s1	1	9	-7
CC1CCN(CCNC(=O)c2ccc3c(=O)n(CCc4ccccc4)c(=O)[nH]c3c2)CC1	-5	5	-3
Cc1[nH]n2c(=O)c3c(nc2c1-c1ccc(Cl)cc1)CCC3	0	·	51*
COCCN1C(=O)C(O)=C(C(=O)c2ccco2)C1c1cccc(Oc2ccccc2)c1 (stereo unspecified)	-5	·	72*
COC(=O)Cc1cc(=O)n2[nH]c(C)c(-c3ccccc3)c2n1	2	·	5
Cc1cn(C2CC3OCC3O2)c(=O)[nH]c1=O (stereo unspecified)	3	10	-2
CCOC(=O)Cc1cc(=O)n2[nH]c(C)c(-c3ccc(OC)cc3)c2n1	1	2	44*
COC(=O)Cn1c(CCS(=O)(=O)c2ccc(C)cc2)nc2ccccc21	-5	2	-6
CCCC(=O)Nc1ccc(-c2nc3cc(C)c(C)cc3o2)cc1	-8	5	-7
Cc1oc(-c2ccc(Cl)cc2)nc1CN1CCC(C(=O)N2CCN(c3ccccn3)CC2)CC1	-2	43*	-1
Cc1[nH]n2c(=O)cc(C(C)(C)C)nc2c1-c1ccccc1	2	·	4
SMILES	FPRL1 binder	LNCaP diff act	FPR binder
CCN1CCCC1CNC(=O)c1cc2c(-c3cccc(OC)c3)nn(C)c2s1 (stereo unspecified)	1	23	2
O=c1oc(-c2ccco2)nc2ccccc12	4	30*	1
CCOc1cccc(C2C(C(=O)c3ccco3)=C(O)C(=O)N2Cc2ccncc2)c1 (stereo unspecified)	-4	·	13
CC1CCCCN1CCNC(=O)c1ccc2c(=O)n(CCc3ccccc3)c(=O)[nH]c2c1 (stereo unspecified)	-6	48*	-3
Cc1oc(-c2cccc(Cl)c2)nc1CN1CCCC(C(=O)NCCCN2CCOCC2)C1 (stereo unspecified)	2	26	2
CCOC(=O)c1ccc(NC(=O)Nc2ccc3c4c(cccc24)C(=O)N3CC)cc1	48*	29	-18
COc1cc(C)nc(SCC(N)=O)n1	8	7	-2
COc1ccc(CCn2c(-c3ccco3)nc3nc4ccccc4nc32)cc1	-6	10	5
COC(=O)c1ccc(CSc2ccc3nnc(-c4ccc(OC)c(OC)c4)n3n2)o1	13	26	25
Cc1ccc2oc(=O)c3cc(C(=O)N4CCN(c5ncccn5)CC4)sc3c2c1	6	5	8
COC(=O)c1cc(-c2ccccc2)sc1NC(=O)c1cc(C)on1	4	35*	-5
Cc1ccc(NC(=O)c2ccco2)cc1NC(=O)CSc1nnc(-c2cccs2)n1C	-3	7	-4
COc1ccc(Cn2c(C)nc3c(c2=O)c2nc4ccccc4nc2n3Cc2ccco2)cc1	-5	58*	0
